Data from PubChem BioAssay.
The source made the active and inactive calls.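 Rule for the calls, unless noted: active = visually confirmed hit in the image check and inhibition above 20%; inconclusive = visually confirmed hit but inhibition not above 20%; inactive = no visual hit in the image check.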

Assay: inhibitors of TNFa-induced NFkB p65 translocation, primary screen, imaging, HUVEC, MLSMR starter and 10KST1 sets (AID 438;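 active = inhibition above 20% together with a positive visual image hit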;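 note: compound added about 3h40 before a 20 min TNFalpha stimulation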;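 for inhibition: signal is the nuclear over cytoplasmic p65 intensity ratio per well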)
Settings: HUVEC TNFa-induced p65 nuclear translocation; cell count: measured here: nuclei count (cytotoxicity indicator), at 2.08 µM; inhibition: at 2 µM, stronger effect = higher value, 0% TNFa-plus-vehicle, 100% no-TNFa wells
With O=C1C=C(O)CC(c2cccs2)C1 (stereo not given) the inhibition was 1.5% (inactive) and the cell count was 590. In the case of Cc1c(C(Nc2ccccn2)c2ccccc2)c(=O)n(-c2ccccc2)n1C (stereo not given), the inhibition is reported as -5.3% (inactive) and the cell count is reported as 522. In the case of O=C(c1nsnc1-c1ccccc1O)N1CCCCC1, the cell count is reported as 500 and the inhibition is reported as -8% (inactive). For Cc1cc(=O)oc(C)c1C(=O)N1CCN(C)CC1, the cell count was 367 and the inhibition was -10.4% (inactive). For CCCOc1ccc(C2NC(=O)NC2=O)cc1 (stereo not given), the cell count was 614 and the inhibition was -8% (inactive). For O=c1c(-c2ccc3c(c2)OCCO3)c(C(F)(F)F)oc2cc(O)cc(O)c12, the cell count was 534 and the inhibition was -10.2% (inactive). For Cn1c(=NCC(O)COc2ccccc2)sc2ccccc21 (stereo not given), the cell count was 482 and the inhibition was 7.1% (inactive). For COc1cc(-c2cc(C(F)(F)F)n3ncc(C(=O)O)c3n2)cc(OC)c1OC, the cell count was 479 and the inhibition was -8.4% (inactive). In the case of CCOC(=O)CSc1nc(-c2ccncc2)ccc1C#N, the cell count is reported as 688 and the inhibition is reported as -16.1% (inactive). With COc1ccc(OCC(O)Cn2c(Nc3cccc(C)c3)nc3c2c(=O)n(C)c(=O)n3C)cc1 (stereo not given) the inhibition was -0.2% (inactive) and the cell count was 514. For CCCCn1c2nc3ccccc3nc2c2c(=O)n(CC(C)C)cnc21, the inhibition was 2.5% (inactive) and the cell count was 391. In the case of CCN(CC)S(=O)(=O)c1ccc2c(c1)c(C(=O)O)cn2C, the inhibition is reported as -15.2% (inactive) and the cell count is reported as 435. For CSc1nc(C)cc(OCCNS(=O)(=O)c2cc(C)ccc2C)n1, the inhibition was -16% (inactive) and the cell count was 384. For CCOc1nc(SC(C(C)=O)C(=O)Nc2ccccc2)nc(N(C)C)n1 (stereo not given), the inhibition was -20.6% (inactive) and the cell count was 302. With O=C(Oc1ccccc1N1C(=O)CCC1=O)c1ccco1 the cell count was 545 and the inhibition was 4.9% (inactive). For Cc1cc(C)c(C#N)c(SCC(=O)NC2CC2)n1, the cell count was 646 and the inhibition was -7.6% (inactive). For COC(=O)c1ccccc1NC=C1C(=O)OC2(CCCCC2)OC1=O, the inhibition was -9% (inactive) and the cell count was 343. In the case of Cc1cc(C)n(C(=O)CN2C(=O)CCC2=O)n1, the cell count is reported as 406 and the inhibition is reported as -19% (inactive). With CN1C2C=C3C(C#N)=C(N)C(C#N)(C#N)[C@@H](c4ccsc4)[C@@H]3C1CC2 (stereo not given in full) the cell count was 589 and the inhibition was -9.3% (inactive). With Cc1ccc(/C=c2\sc3n(c2=O)CN(c2ccc(Br)cc2)CN=3)o1 the cell count was 367 and the inhibition was -0.5% (inactive). With Clc1ccccc1-c1nn2c(-c3ccccn3)nnc2s1 the cell count was 603 and the inhibition was -6.7% (inactive). In the case of CC(=O)NC1(C(F)(F)F)C(=O)Nc2c1c(=O)n(C)c(=O)n2C (stereo not given), the inhibition is reported as -4.5% (inactive) and the cell count is reported as 480. In the case of CC(Sc1nc(N2CCCCC2)c2c(c1C#N)CCCC2)C(=O)O (stereo not given), the inhibition is reported as 4.5% (inactive) and the cell count is reported as 624. In the case of CCN(CC)CCCn1c(C)cc2c(c1=O)C(c1cccc(Cl)c1)C(C#N)=C(N)O2 (stereo not given), the cell count is reported as 448 and the inhibition is reported as 13.8% (inactive). In the case of CCCCOC(=O)CSc1nc(N)c(C#N)c(-c2ccc(OC)cc2)c1C#N, the cell count is reported as 370 and the inhibition is reported as -0.4% (inactive). For COc1ccc(N2CCN(C3CC(=O)NC3=O)CC2)cc1 (stereo not given), the cell count was 540 and the inhibition was -26.9% (inactive). For O=C(c1ccco1)N1CCN(c2ncnc3c2[nH]c2ccccc23)CC1, the inhibition was 0.3% (inactive) and the cell count was 462. In the case of COc1ccc(OC)c(C2NC(=O)c3sc(=S)n(-c4ccccc4)c3N2)c1 (stereo not given), the cell count is reported as 612 and the inhibition is reported as -8.4% (inactive). With CCOc1ccc(-c2nn3c(-c4ccc(OC)cc4)nnc3s2)cc1 the inhibition was -14.6% (inactive) and the cell count was 620. In the case of c1cncc(-c2nnc3sc(C4CCCCC4)nn23)c1, the cell count is reported as 507 and the inhibition is reported as -5.5% (inactive). In the case of Cc1c(C(=O)O)c(=S)sn1CCOc1ccccc1, the inhibition is reported as -1.9% (inactive) and the cell count is reported as 646. With CCC1(C)Cc2c(sc3c2c(=O)n(C)c2nnc(SCc4ccc5c(c4)OCO5)n32)CO1 (stereo not given) the inhibition was -11% (inactive) and the cell count was 497. In the case of CCCC(=O)N1CCN(c2nc(CC(C)C)c3c(c2C#N)CCC3)CC1, the cell count is reported as 529 and the inhibition is reported as -8.3% (inactive). With COC(=O)c1c(C)noc1-c1cc(C)on1 the inhibition was 5.6% (inactive) and the cell count was 514. In the case of CN1c2ccccc2N(C)C1c1c(O)ccc2ccccc12, the inhibition is reported as -22% (inactive) and the cell count is reported as 340. For O=C1CCC(=O)N1CN(C(=O)c1ccco1)c1ccc(Cl)c(Cl)c1, the cell count was 481 and the inhibition was 1.1% (inactive). For CC(C)Oc1ccc(Cc2c(O)nc(NCCCN(C)C)[nH]c2=O)cc1, the cell count was 383 and the inhibition was -15.2% (inactive). For CCCCOc1ccc(CSC(CC(=O)O)C(=O)O)cc1 (stereo not given), the inhibition was -16.7% (inactive) and the cell count was 336. For COCc1cc(=O)[nH]c(Nc2nc3ccc(C)cc3o2)n1, the inhibition was -19% (inactive) and the cell count was 568. For CCOC(=O)CCCCC(=O)NC(CO)C(=O)NC (stereo not given), the inhibition was -3.8% (inactive) and the cell count was 573.

Assay: inhibitors of E-selectin induction by TNFa, primary screen, imaging, HUVEC, immunofluorescence, MLSMR starter and 10KST1 sets (AID 487);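 for inhibition: signal is fraction of cell area covered by stained E-selectin grains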;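 for nuclei count: 100% = median nuclei count of all wells on the same plate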
Settings: HUVEC TNFalpha-induced E-selectin immunofluorescence imaging, at 2 µM; inhibition: stronger effect = higher value; nuclei count: measured here: cell number, toxicity
With O=C1C=C(O)CC(c2cccs2)C1 (stereo not given) the nuclei count was 126% and the inhibition was -11.9% (inactive). For Cc1c(C(Nc2ccccn2)c2ccccc2)c(=O)n(-c2ccccc2)n1C (stereo not given), the inhibition was -96.1% (inactive) and the nuclei count was 136%. With O=C(c1nsnc1-c1ccccc1O)N1CCCCC1 the inhibition was -58.8% (inactive) and the nuclei count was 86.9%. With Cc1cc(=O)oc(C)c1C(=O)N1CCN(C)CC1 the inhibition was -117% (inactive) and the nuclei count was 167%. For CCCOc1ccc(C2NC(=O)NC2=O)cc1 (stereo not given), the nuclei count was 113% and the inhibition was -260% (inactive). For O=c1c(-c2ccc3c(c2)OCCO3)c(C(F)(F)F)oc2cc(O)cc(O)c12, the nuclei count was 131% and the inhibition was -138% (inactive). For Cn1c(=NCC(O)COc2ccccc2)sc2ccccc21 (stereo not given), the nuclei count was 167% and the inhibition was -85.2% (inactive). For COc1cc(-c2cc(C(F)(F)F)n3ncc(C(=O)O)c3n2)cc(OC)c1OC, the inhibition was -63% (inactive) and the nuclei count was 123%. For CCOC(=O)CSc1nc(-c2ccncc2)ccc1C#N, the inhibition was -23.4% (inactive) and the nuclei count was 174%. In the case of COc1ccc(OCC(O)Cn2c(Nc3cccc(C)c3)nc3c2c(=O)n(C)c(=O)n3C)cc1 (stereo not given), the inhibition is reported as -160% (inactive) and the nuclei count is reported as 139%. In the case of CCCCn1c2nc3ccccc3nc2c2c(=O)n(CC(C)C)cnc21, the inhibition is reported as 21.4% (inactive) and the nuclei count is reported as 141%. For CCN(CC)S(=O)(=O)c1ccc2c(c1)c(C(=O)O)cn2C, the inhibition was -25.4% (inactive) and the nuclei count was 114%. With CSc1nc(C)cc(OCCNS(=O)(=O)c2cc(C)ccc2C)n1 the inhibition was -21.6% (inactive) and the nuclei count was 141%. For CCOc1nc(SC(C(C)=O)C(=O)Nc2ccccc2)nc(N(C)C)n1 (stereo not given), the nuclei count was 91.5% and the inhibition was 10.9% (inactive). For O=C(Oc1ccccc1N1C(=O)CCC1=O)c1ccco1, the nuclei count was 118% and the inhibition was -119% (inactive). In the case of Cc1cc(C)c(C#N)c(SCC(=O)NC2CC2)n1, the inhibition is reported as -12% (inactive) and the nuclei count is reported as 154%. For COC(=O)c1ccccc1NC=C1C(=O)OC2(CCCCC2)OC1=O, the nuclei count was 86.4% and the inhibition was 27.4% (inactive). With Cc1cc(C)n(C(=O)CN2C(=O)CCC2=O)n1 the inhibition was -169% (inactive) and the nuclei count was 155%. With CN1C2C=C3C(C#N)=C(N)C(C#N)(C#N)[C@@H](c4ccsc4)[C@@H]3C1CC2 (stereo not given in full) the inhibition was 24% (inactive) and the nuclei count was 148%. In the case of Cc1ccc(/C=c2\sc3n(c2=O)CN(c2ccc(Br)cc2)CN=3)o1, the inhibition is reported as -127% (inactive) and the nuclei count is reported as 137%. With Clc1ccccc1-c1nn2c(-c3ccccn3)nnc2s1 the nuclei count was 167% and the inhibition was -82.4% (inactive). With CC(=O)NC1(C(F)(F)F)C(=O)Nc2c1c(=O)n(C)c(=O)n2C (stereo not given) the nuclei count was 144% and the inhibition was -139% (inactive). With CC(Sc1nc(N2CCCCC2)c2c(c1C#N)CCCC2)C(=O)O (stereo not given) the nuclei count was 161% and the inhibition was -96.1% (inactive). For CCN(CC)CCCn1c(C)cc2c(c1=O)C(c1cccc(Cl)c1)C(C#N)=C(N)O2 (stereo not given), the inhibition was -49.3% (inactive) and the nuclei count was 146%. In the case of CCCCOC(=O)CSc1nc(N)c(C#N)c(-c2ccc(OC)cc2)c1C#N, the inhibition is reported as -58.5% (inactive) and the nuclei count is reported as 99.4%. In the case of COc1ccc(N2CCN(C3CC(=O)NC3=O)CC2)cc1 (stereo not given), the nuclei count is reported as 176% and the inhibition is reported as -161% (inactive). In the case of O=C(c1ccco1)N1CCN(c2ncnc3c2[nH]c2ccccc23)CC1, the nuclei count is reported as 138% and the inhibition is reported as -18.4% (inactive). For COc1ccc(OC)c(C2NC(=O)c3sc(=S)n(-c4ccccc4)c3N2)c1 (stereo not given), the inhibition was -60.3% (inactive) and the nuclei count was 159%. In the case of CCOc1ccc(-c2nn3c(-c4ccc(OC)cc4)nnc3s2)cc1, the inhibition is reported as -58.9% (inactive) and the nuclei count is reported as 162%. In the case of c1cncc(-c2nnc3sc(C4CCCCC4)nn23)c1, the nuclei count is reported as 106% and the inhibition is reported as -138% (inactive). For Cc1c(C(=O)O)c(=S)sn1CCOc1ccccc1, the nuclei count was 159% and the inhibition was 16.3% (inactive). With CCC1(C)Cc2c(sc3c2c(=O)n(C)c2nnc(SCc4ccc5c(c4)OCO5)n32)CO1 (stereo not given) the inhibition was 34% (inactive) and the nuclei count was 98.6%. With CCCC(=O)N1CCN(c2nc(CC(C)C)c3c(c2C#N)CCC3)CC1 the nuclei count was 130% and the inhibition was -117% (inactive). For COC(=O)c1c(C)noc1-c1cc(C)on1, the inhibition was 63.3% (inactive) and the nuclei count was 177%. For CN1c2ccccc2N(C)C1c1c(O)ccc2ccccc12, the nuclei count was 180% and the inhibition was -387% (inactive). In the case of O=C1CCC(=O)N1CN(C(=O)c1ccco1)c1ccc(Cl)c(Cl)c1, the inhibition is reported as -72.5% (inactive) and the nuclei count is reported as 125%. With CC(C)Oc1ccc(Cc2c(O)nc(NCCCN(C)C)[nH]c2=O)cc1 the nuclei count was 152% and the inhibition was -285% (inactive). In the case of CCCCOc1ccc(CSC(CC(=O)O)C(=O)O)cc1 (stereo not given), the inhibition is reported as -75.1% (inactive) and the nuclei count is reported as 114%. With COCc1cc(=O)[nH]c(Nc2nc3ccc(C)cc3o2)n1 the nuclei count was 156% and the inhibition was -52.2% (inactive). In the case of CCOC(=O)CCCCC(=O)NC(CO)C(=O)NC (stereo not given), the inhibition is reported as -97.8% (inactive) and the nuclei count is reported as 204%.
